From PubChem BioAssay (EPA / NIEHS) come the findings set out here.

The source holds several records for some structures; these can differ, active in one and inactive in another. Activity calls are given as the source filed them. How the source made its calls: active means hit-call score of the fitted dose curve at least 0.9, where 1 is the maximum; inactive means score below 0.9.

The nature of the assay: ATG_CMV_CIS: Attagene CIS-FACTORIAL HepG2 Assay for human CMV (Internal Marker) (AID 2282928).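 Further: endpoint acts as a background internal control marker rather than a target.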 Conditions: HepG2 CMV promoter reporter, transcription factor profiling; actives raise or lower the signal. The procedure: ATG_CIS is a cell-based, multiplexed-readout assay that uses HepG2, a human liver cell line, with measurements taken at 24 hours after chemical dosing in a 24-well plate.ATG_CMV_CIS is one of 52 assay component(s) measured or calculated from the ATG_CIS assay. It is designed to make measurements of mRNA induction, a form of inducible reporter, as detected with fluorescence intensity signals by Reverse transcription polymerase chain reaction (RT-PCR) and Capillary electrophoresis technology.Data from the assay component ATG_CMV_CIS was analyzed into 1 assay endpoint. This assay endpoint, ATG_CMV_CIS, was analyzed with bidirectional fitting relative to DMSO as the negative control and baseline of activity. Using a type of inducible reporter, measures of mRNA for gain or loss-of-signal activity can be used to understand the background control at the transcription factor-level as they relate to the gene . Furthermore, this assay endpoint can be referred to as a secondary readout, because this assay has produced multiple assay endpoints where this one serves a background control function. To generalize the intended target to other relatable targets, this assay endpoint is annotated to the background measurement intended target family, where the subfamily is internal marker.
Human liver HepG2 cells are transiently transfected with multiple reporter transcription units (MRTUs) in 6-well plates using FuGene 6 reagent (Roche; 3 ml FuGene/1 mg DNA). The MRTU constructs are regulated by a cis-regulating element (promoter). […] A major difference between the CIS and TRANS system is that in CIS activities of endogenous TFs are measured, whereas the TRANS assay evaluates changes in activities of exogenous, chimeric NR-Gal4 proteins. […] At the end of 24 hour incubation, total RNA was isolated using TriZol reagent (Invitrogen). The isolated RNA is then reverse-transcribed using oligo(dT) primer and Mo-MLV reverse transcriptase (Invitrogen) with DNAse I (Ambion) treatment for 30 min. The one-tenth of the produced cDNA was amplified by PCR using Taq DNA polymerase (Invitrogen) and two reporter sequence-specific primers. The PCR products were fluorescently labeled by primer extension with 6-arboxyfluorescein (6-FAM) 5'-labeled reporter sequence-specific primer (2 min at 95 C, 20 s at 68 C and 10 min at 72 C) and these products were digested with 5U of HpaI (New England Biolabs) for 2h at 37 C. The fragments were purified using Qiaquick PCR columns (Qiagen), analyzed on an ABI 3130xL genetic analyzer (Applied Biosystems) with peak positions identified by using a set of X-rhodamine (ROX)-labeled MapMarker1000 molecular weight standards (BioVentures). The raw capillary electrophoresis data was processed using Attagraph software (Attagene).
`CC(C)(C)C(O)(CCc1ccc(Cl)cc1)Cn1cncn1` (stereo not given): the concentration at half-maximal activity (AC50) is 122 µM (active). Turning to `CC(C)(C)OOC(C)(C)CCC(C)(C)OOC(C)(C)C`, the concentration at half-maximal activity (AC50) was 90.1 µM (active). With `CCOc1cccc(C2(N3CCN(c4ccccc4)CC3)CCC(C)CC2)c1` (stereo not given), the call was inactive. For the compound `CCCCCOC(=O)c1ccccc1C(=O)OCCCCC`, the compound was classed as inactive. For `OCCCBr`, the compound was classed as inactive. Same read-out and setting: in the case of `Cc1ccc(N=C=O)cc1N=C=O` it was “inactive”.

For the compound `C[C@]12C=CC3=C4CCC(=O)C=C4CC[C@H]3[C@@H]1CC[C@@H]2O`, the AC50 is 28.3 µM (active) and the outcome was inactive.

Regarding `O=C(Nc1ccccc1)c1ccccc1I`, the result was inactive. Consider `OCCCl`, for which the call was inactive. As for `COP(=S)(OC)SCN1C(=O)c2ccccc2C1=O`, the call was inactive. On the same count and under the same terms, the entry for `c1ccc2c(c1)-c1cccc3cccc-2c13` is “inactive”.

`Clc1ccc(C(c2ccc(Cl)cc2)C(Cl)Cl)cc1`: the AC50 is 52.9 µM (active).

Consider `CN(C)c1ccc(C(=O)c2ccc(N(C)C)cc2)cc1`, for which the result was inactive. On to `Oc1ccc2ccc3cccc4ccc1c2c34`, for which the call was inactive. On to `CCCSC(=O)N(CCC)CCC`, for which the result was inactive. With `ClC1=C(Cl)[C@]2(Cl)[C@H]3[C@H]([C@@H]4C=C[C@H]3C4)[C@@]1(Cl)C2(Cl)Cl`, the AC50 is 45.6 µM (active). With `O=C(O)C1C2CCC(O2)C1C(=O)O` (stereo not given), the concentration at half-maximal activity (AC50) is 77.8 µM (active).

As to `Cc1cc(N=Nc2ccccc2C)ccc1N`, the call was inactive.

Regarding `CCC(C)c1ccc(O)cc1` (stereo not given), the half-maximal activity concentration (AC50) was 65.8 µM (active). For the compound `Brc1ccc(Oc2ccccc2)cc1`, the outcome was inactive. With `Nc1ccc(N=Nc2ccccc2)cc1`, the compound was classed as inactive. With `O=[N+]([O-])C(Br)(CO)CO`, the outcome was inactive. Turning to `c1ccc(N=Nc2ccccc2)cc1`, the compound was classed as inactive. Still for that read-out and setting: the entry for `CN(C)c1ccccc1` is “inactive”; for `c1ccc2c(c1)oc1ccccc12` it is “inactive”. On to `ClCCOCCCl`, for which the compound was classed as inactive.

In the case of `CC(C)N(Cc1ccccc1)C(=O)C(C)(C)C`, the call was inactive. Take `CN(C)[C@@H]1C(=O)C(C(N)=O)=C(O)[C@@]2(O)C(=O)C3=C(O)c4c(O)cccc4[C@@](C)(O)[C@H]3C[C@@H]12`: the concentration at half-maximal activity (AC50) was 137 µM (active). For the compound `CNC(=O)Oc1cccc2c1OC(C)(C)C2`, the result was inactive. Regarding `Nc1ccc([N+](=O)[O-])cc1`, the compound was called inactive.

For `CCN(CC)N=O`, the call was inactive.

On to `Cc1ccc(N)c(N)c1`, for which the AC50 was 33.3 µM (active). Regarding `CO[C@@H]1[C@H](OC(=O)NC(=O)CCl)CC[C@]2(CO2)[C@H]1[C@@]1(C)O[C@@H]1CC=C(C)C`, the outcome was inactive. Turning to `CC(C)(C)OOC(=O)c1ccccc1`, the half-maximal activity concentration (AC50) was 74.8 µM (active).

Take `Cc1ccc([N+](=O)[O-])cc1`: the compound was called inactive. The same measure, in the same setting: in the case of `CCN(CC)CCO` it was “inactive”; in that of `O=C(Oc1ccc(Br)cc1)N1CCN2CCC1CC2`, “inactive”; in that of `OCCOCCO`, “inactive”. Turning to `CS(=O)(=O)NC(=O)c1cc(Oc2ccc(C(F)(F)F)cc2Cl)ccc1[N+](=O)[O-]`, the call was inactive.
